Source: PubChem BioAssay (NCI)
Compounds without any hit were thinned out: in the full panel of roughly 83,000, 20% have a hit.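 Single-dose data. Exposure time 48 hours. Values below 10 considered active.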 Active and inactive are the calls of the source.

Assays:
Experiment in all cases: NCI-60 one-dose screen, 48 h (100 = growth as untreated, 0 = no growth, -100 = all killed)
Conditions in all cases: 10 µM unless noted
[1] = system: NCI-H23 lung
[2] = system: NCI-H226 lung
[3] = system: NCI-H322M lung
[4] = system: HOP-62 NSCLC
[5] = system: NCI-H460 lung
[6] = system: HOP-92 NSCLC
[7] = system: NCI-H522 lung
[8] = system: A549/ATCC NSCLC
[9] = system: 786-0 renal
[10] = system: COLO 205 colon

Row | Structure (SMILES) | growth [1] | growth [2] | growth [3] | growth [4] | growth [5] | growth [6] | growth [7] | growth [8] | growth [9] | growth [10]
1 | COc1ccc(CNCCN2C(=O)c3ccc4c5c(ccc(c35)C2=O)C(=O)N(CCNCc2ccc(OC)cc2)C4=O)cc1 | -52.5% (active) | -63.7% (active) | -74.2% (active) | -33.8% (active) | -78.8% (active) | -46.8% (active) | -80.9% (active) | -84.1% (active) | -76.5% (active) | -40.9% (active)
2 | Clc1ccc(N2N=C(c3cccc(Nc4ccncc4)c3)CC2c2ccccc2)cc1 (stereo not given) | 92.6% (inactive) | 94.5% (inactive) | 92.7% (inactive) | 92.2% (inactive) | 98.9% (inactive) | 67.7% (inactive) | 80.4% (inactive) | 93.9% (inactive) | 10.9% (inactive) | 73.1% (inactive)
3 | COc1ccc(C2CC(c3cccc(Nc4ccncc4)c3)=NN2c2ccc(Cl)cc2)cc1 (stereo not given) | 83% (inactive) | 88.8% (inactive) | 73.7% (inactive) | 25.3% (inactive) | -85.9% (active) | 51.5% (inactive) | -23% (active) | 35.9% (inactive) | 102% (inactive) | -65.9% (active)
4 | CCSc1ccc2c(c1)N(CCCN1CCN(C)CC1)c1ccccc1S2 | 74.2% (inactive) | 90.5% (inactive) | 73.1% (inactive) | 69.8% (inactive) | 9.17% (active) | 20.3% (inactive) | 70.3% (inactive) | 53.6% (inactive) | 43.2% (inactive) | -62.1% (active)
5 | COc1ccc(C(=O)/C=C/c2ccc(OCc3ccccc3)c(OC)c2)cc1OC | 59.8% (inactive) | 75.8% (inactive) | 43.2% (inactive) | 31.4% (inactive) | 47% (inactive) | 11.5% (inactive) | 28.9% (inactive) | 13.6% (inactive) | 87.9% (inactive) | 74.6% (inactive)
6 | CCCCc1ccc(Nc2nnc(SCC(=O)NC(=O)NCC)s2)cc1 | 97.3% (inactive) | 95.7% (inactive) | 81.5% (inactive) | 96% (inactive) | 102% (inactive) | 61.4% (inactive) | 87.7% (inactive) | 109% (inactive) | 95.9% (inactive) | 202% (inactive)
7 | Clc1ccc(C2CC(c3cccc(Nc4ccncc4)c3)=NN2c2cc(Cl)cc(Cl)c2)cc1 (stereo not given) | 79.6% (inactive) | 88.7% (inactive) | 81.6% (inactive) | 68.5% (inactive) | -68% (active) | 71.3% (inactive) | 89.1% (inactive) | 47.6% (inactive) | -88.5% (active) | -58% (active)
8 | O=C1CCCN1c1cccc2cccnc12 | 92.9% (inactive) | 98.8% (inactive) | 102% (inactive) | 94.4% (inactive) | 102% (inactive) | 103% (inactive) | 96% (inactive) | 99% (inactive) | 97.5% (inactive) | 108% (inactive)
9 | CSc1nc(O)c(-c2ccccc2)c(=O)[nH]1 | 103% (inactive) | 99.1% (inactive) | 101% (inactive) | 105% (inactive) | 104% (inactive) | 101% (inactive) | 94.2% (inactive) | 100% (inactive) | 101% (inactive) | 103% (inactive)
10 | O=C(CCN1CCCC1)Nc1ccc2c(NCc3ccc(F)cc3)c3ccccc3nc2c1 | -39.8% (active) | 4% (active) | -4.47% (active) | -1.6% (active) | -63.4% (active) | -8.01% (active) | -50.1% (active) | -37.6% (active) | 6.33% (active) | -62.5% (active)
11 | CC(C)NC(=O)N1C(=O)CCC1NNC(=O)c1ccc([N+](=O)[O-])cc1 (stereo not given) | 89.8% (inactive) | 104% (inactive) | 96.3% (inactive) | 106% (inactive) | 121% (inactive) | 109% (inactive) | 93.1% (inactive) | 104% (inactive) | 98.5% (inactive) | 112% (inactive)
12 | CN1CCN(c2ccc3nc(-c4cc(C(C)(C)C)c(O)c(C(C)(C)C)c4)[nH]c3c2)CC1 | 92.6% (inactive) | 96% (inactive) | 81% (inactive) | 69.8% (inactive) | 3.88% (active) | 48.6% (inactive) | 75.5% (inactive) | 53.4% (inactive) | 55.4% (inactive) | -56.7% (active)
13 | NC(=O)c1cccc(-n2ccc3cc(NC(=O)Nc4cc(C(F)(F)F)cc(C(F)(F)F)c4)ccc32)n1 | 44.5% (inactive) | 70% (inactive) | 71.4% (inactive) | 44.8% (inactive) | 29% (inactive) | 52.5% (inactive) | 59.1% (inactive) | 34.1% (inactive) | 24.3% (inactive) | 62.5% (inactive)
14 | COc1ccccc1OCC(=O)N1CCCCCC1 | 92.8% (inactive) | 92.1% (inactive) | 105% (inactive) | 104% (inactive) | 105% (inactive) | 82.8% (inactive) | 96% (inactive) | 92.1% (inactive) | 117% (inactive) | 110% (inactive)
15 | COc1cc(NCCCN(CC(C)C)CC(C)C)c2ncccc2c1 | 72.9% (inactive) | 97.8% (inactive) | 108% (inactive) | 87.6% (inactive) | 95.2% (inactive) | 84.2% (inactive) | 73.2% (inactive) | 80.7% (inactive) | 90.7% (inactive) | 90.2% (inactive)
16 | Cc1ccc(-c2csc(/N=C3\C(=O)Nc4ccccc43)n2)cc1 | 23.5% (inactive) | 62.1% (inactive) | 47.1% (inactive) | 25.3% (inactive) | 8.52% (active) | -16.1% (active) | -57.6% (active) | 23% (inactive) | 14.7% (inactive) | -15.6% (active)
17 | CCN(CC)S(=O)(=O)c1cccc([N+](=O)[O-])c1 | 102% (inactive) | 85.3% (inactive) | 104% (inactive) | 74.5% (inactive) | 99.5% (inactive) | 87.9% (inactive) | 72.3% (inactive) | 65.3% (inactive) | 89.4% (inactive) | 102% (inactive)
18 | COc1ccc(C(=O)c2cc3c(N)c(C(=O)Nc4cccc5ccccc45)sc3nc2C)cc1 | 30.7% (inactive) | 47.4% (inactive) | 51.4% (inactive) | 30.2% (inactive) | 3.06% (active) | 44.5% (inactive) | -28.8% (active) | 17.6% (inactive) | 31.6% (inactive) | -37.7% (active)
19 | CC(=O)c1c(C)[nH]c(-c2nc3ccc(N4CCN(C)CC4)cc3[nH]2)c1-c1ccccc1 | 53% (inactive) | 55.2% (inactive) | 41.6% (inactive) | 33.3% (inactive) | 52.3% (inactive) | 29.8% (inactive) | 25.4% (inactive) | 38.1% (inactive) | 85.9% (inactive) | 16.1% (inactive)
20 | COc1ccc(-c2nc(N=Nc3c(O)[nH]c4ccccc34)nc(N3CCOCC3)c2C#N)cc1 | 81.9% (inactive) | 38.4% (inactive) | 77.1% (inactive) | 68% (inactive) | 46.5% (inactive) | 19.6% (inactive) | 72.1% (inactive) | 51.7% (inactive) | 79.7% (inactive) | 67.8% (inactive)
21 | COc1ccc(Cl)cc1NC(=O)c1c(NC(=O)C(F)(F)C(F)(F)F)sc2c1CCCCC2 | -5.14% (active) | -5.37% (active) | 12% (inactive) | -14.6% (active) | 3.45% (active) | -32.7% (active) | -0.0876% (active) | 7.89% (active) | -13.8% (active) | -32.9% (active)
22 | COc1ccc(C(=O)c2cc3c(N)c(C(=O)Nc4cccc(Br)c4C)sc3nc2C)cc1 | 27.4% (inactive) | 45.6% (inactive) | 52.6% (inactive) | 28.8% (inactive) | 5.88% (active) | 13.6% (inactive) | -27.4% (active) | 17.4% (inactive) | 26.2% (inactive) | -40% (active)
23 | Nc1ncc(C#Cc2cncc(NC(=O)c3cccc(C(F)(F)F)c3)c2)c2cccnc12 | 30.4% (inactive) | 39.2% (inactive) | 81% (inactive) | 52.8% (inactive) | 12.3% (inactive) | 65.6% (inactive) | 67.2% (inactive) | 31.8% (inactive) | 63.9% (inactive) | 47% (inactive)
24 | COc1cc(-c2cc(=O)oc3cc(O)ccc23)cc(OC)c1OC | 88.1% (inactive) | 87.3% (inactive) | 96.7% (inactive) | 87.6% (inactive) | 69.5% (inactive) | 54.2% (inactive) | 80.2% (inactive) | 90.1% (inactive) | 99.7% (inactive) | 99.4% (inactive)
25 | COc1ccc(/C=C\c2nc3ccccc3s2)cc1OP(=O)(O)O | 43.4% (inactive) | 66.3% (inactive) | 59.8% (inactive) | 49.3% (inactive) | 20.7% (inactive) | 90.2% (inactive) | 12.5% (inactive) | 42.3% (inactive) | 64.7% (inactive) | 112% (inactive)
26 | CN1CCN(CCCNc2nccc(-c3c(-c4ccc(F)c(O)c4)nc4sccn34)n2)S1(=O)=O | 94.2% (inactive) | 105% (inactive) | 115% (inactive) | 104% (inactive) | 101% (inactive) | 70.7% (inactive) | 74.4% (inactive) | 103% (inactive) | 126% (inactive) | 29.8% (inactive)
27 | Cc1ccc(/C=C/C(=O)c2ccc(N)cc2)c(C)c1 | 10.4% (inactive) | 109% (inactive) | 93% (inactive) | 104% (inactive) | 97.2% (inactive) | 88.2% (inactive) | -76.5% (active) | 99.2% (inactive) | -63.5% (active) | 60.3% (inactive)
